Calls of active or inactive are those of the source. The calls were made as follows: active = hit-call score of the fitted dose curve at least 0.9, where 1 is the maximum; inactive = score below 0.9.

Sequence of Nuclear factor erythroid 2-related factor 2 (Homo sapiens) (Q16236 whole entry, looked up): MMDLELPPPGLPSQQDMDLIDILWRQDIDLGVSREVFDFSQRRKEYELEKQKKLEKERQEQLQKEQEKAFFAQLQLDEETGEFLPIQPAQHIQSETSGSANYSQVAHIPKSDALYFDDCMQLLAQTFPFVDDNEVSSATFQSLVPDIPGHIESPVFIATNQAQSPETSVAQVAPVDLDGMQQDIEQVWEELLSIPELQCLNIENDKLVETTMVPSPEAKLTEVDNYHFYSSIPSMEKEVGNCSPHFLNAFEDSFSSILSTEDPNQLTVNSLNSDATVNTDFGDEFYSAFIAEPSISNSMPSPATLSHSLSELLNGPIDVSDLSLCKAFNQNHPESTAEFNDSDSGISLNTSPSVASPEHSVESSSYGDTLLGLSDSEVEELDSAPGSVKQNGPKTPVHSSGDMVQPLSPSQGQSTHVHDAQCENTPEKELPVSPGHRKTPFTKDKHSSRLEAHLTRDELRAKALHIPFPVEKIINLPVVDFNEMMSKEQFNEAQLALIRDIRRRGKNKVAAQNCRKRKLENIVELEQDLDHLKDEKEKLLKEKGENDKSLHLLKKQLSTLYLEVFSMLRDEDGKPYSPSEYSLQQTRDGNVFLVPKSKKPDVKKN

Read-out in this test: Nuclear factor erythroid 2-related factor 2 (Homo sapiens) (UniProt Q16236)
Nature of the test: LTEA_HepaRG_NFE2L2: Life Technologies and Expression Analysis (LTEA) Assay for Nuclear factor erythroid 2-related factor 2 (NFE2L2) Transcription Factor using HepaRG (AID 2283527).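 As to outcome: TaqMan qRT-PCR transcript level normalised to ACTB GAPDH and POLR2A housekeeping genes.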 The note with it: mRNA level, 48 h; actives raise or lower the signal. As to the method:
LTEA_HepaRG is a cell based, multiplexed-readout assay that uses HepaRG, a human liver cell line, with measurements taken at 48 hours after chemical dosing on a 96-well plate.LTEA_HepaRG_NFE2L2 is one of 102 assay component(s) measured in the LTEA HepaRG cell culture assay. It is a marker of Inflammation/injury.Data from the assay component LTEA_HepaRG_NFE2L2 was analyzed into 1 endpoint. This assay endpoint, LTEA_HepaRG_NFE2L2, was analyzed with bidirectional fitting relative to DMSO as the negative control and baseline of activity. Using a type of inducible reporter, measures of mRNA induction for gain or loss-of-signal activity can be used to understand regulation of transcription factor activity. To generalize the intended target to other relatable targets, this assay endpoint is annotated to the dna binding intended target family, where the subfamily is basic leucine zipper.
A total of 1060 chemcials from the ToxCast library were tested in eight-point concentration-response experiments. Cell culture and cytotoxicity assays were conducted at Thermo Fisher Scientific's Custom Services facility (Madison, WI). A single lot of human HepaRG cells (Thermo Fisher Scientific, Frederick, MD) was used for the cell culture experiments. 96-well format collagen type I coated plates of human HepaRG cells were prepared using established methods. Briefly, cryopreserved HepaRG cells were thawed, plated at a density of approximately 100,000 cells/well in HepaRG Thaw, Plate, and General Purpose media (HPRG770, Thermo Fisher Scientific), and incubated for 48 hours. 0.5% DMSO was selected as vehicle control to balance the requisite need of DMSO in HepaRG cultures to maintain differentiation (for example, baseline metabolism, proportions of hepatocytes vs. cholangiocytes), while enabling further hepatic receptor pathway activation (for example, PXR and CAR) in response to chemical exposure. 48 hours after plating, the culture medium was replaced with HepaRG Serum-Free Incudtion Media. Cells were exposed to each test chemical in duplicate and maintained in CO2 incubators for another 48 hours. Chemical plates were thawed to room temperature and 200x concentrations of treatment groups were prepared. 8-point conentration-reponse curves were made with the highest exposure at 100 uM, followed by half-log dilutions, all in 0.5% DMSO. Each test plate contained variouse controls, induction positive controls (1mM phenobarbital), cytotoxicity positive controls ([…] aflatoxin B1), vehicle controls (0.5% DMSO), and total lysis controls (0.5% DMSO). Cell morphology images were taken using an Essen IncuCyte FLR automated microscope, with six 96-well plates imaged in about 24 minutes. Images were captured and exported and JPEG files. Spent culture media was transfered to black-well plates for the LDH assay, and remaining media was sorted at -80 C for later use. Cells were treated with RLT buffer and frozen until shipped for gene expression analysis. Total RNA was isolated from the cell suspension in 75 uL of Buffer RLT (Qiagen, Germantown, MD 20874) by Quintiles/Expression Analysis (Durham, NC) using a custom isolation procedure. Total RNA from each plate well was transferred to a preamplification plate. Fluidigm's 96.96 Dynamic ArrayTM (Fluidigm, Amsterdam, the Netherlands) technology was used for gene expression analyses by quantitative reverse transcription polymerase chain reaction (qRT-PCR, performed by Quintiles/Expression Analysis, Durham, NC)89. Standard TaqManTM Assays (Applied Biosystems/ThermoFisher Scientific, Foster City, CA) were used to assess the expression of 93 genes selected based on their selectivity and sensitivity to important hepatic receptors known to be modulated by environmental chemicals; importance in human hepatocyte functionality; and hepatotoxicity. […]
For `CCCCCCOC(=O)c1ccccc1C(=O)OCCCCCC`, the compound was called inactive.
Turning to `CN(C)CCO`, the compound was called inactive.
With `CC#Cc1cc(C)nc(Nc2ccccc2)n1`, the AC50 (as a rule, the concentration at which the activity in the assay is half-maximal) was 30.2 µM (active).
Regarding `Cc1cc(-c2ccc(N)c(C)c2)ccc1N`, the compound was classed as inactive.
As to `C[C@]12CCC(=O)C=C1CC[C@@H]1[C@@H]2CC[C@]2(C)C(=O)CC[C@@H]12`, the compound was classed as inactive.
Same read-out and setting: for `CCCCCCCCCc1ccc(O)cc1` the value was “inactive”; for `Cc1cc(O)ccc1Cl`, “inactive”.
Take `O=C(NC(=O)c1c(F)cccc1F)Nc1cc(Cl)c(OC(F)(F)C(F)F)c(Cl)c1`: the compound was classed as inactive.
Take `CCOP(=S)(OCC)SCSC(C)(C)C`: the outcome was inactive.
As for `O=S(=O)(O)C(F)(F)C(F)(F)C(F)(F)C(F)(F)C(F)(F)C(F)(F)F`, the AC50 is 0.979 µM (active).
Take `CC(c1ccc(O)cc1)(c1ccc(O)cc1)c1ccc(O)cc1`: the concentration at half-maximal activity (AC50) was 73.9 µM (active).
With `O=S(=O)(O)C(F)(F)C(F)(F)C(F)(F)C(F)(F)F`, the compound was called inactive.
In the case of `CCCN(CCC)N=O`, the result was inactive.
Consider `NS(=O)(=O)C(F)(F)C(F)(F)C(F)(F)C(F)(F)C(F)(F)C(F)(F)C(F)(F)C(F)(F)F`, for which the AC50 is 2.76 µM (active).
Take `CC(C)C(=O)OCC(C)(C)C(OC(=O)C(C)C)C(C)C` (stereo not given): the compound was classed as inactive.
`O=C(O)C(F)(F)C(F)(F)C(F)(F)C(F)(F)C(F)(F)F`: the call was inactive.
Same read-out and setting: the same measure for `CCOCCOC(C)=O`: “inactive”.
On the same count and under the same terms, the same measure for `CC(C)(O)C(=O)Nc1ccc([N+](=O)[O-])c(C(F)(F)F)c1`: “inactive”; for `C=CC(=O)NCNC(=O)C=C`: “inactive”; for `Clc1ccc(C(Cl)(Cl)Cl)cc1`: “inactive”.
As for `CCNc1nc(NC(C)C)nc(SC)n1`, the outcome was inactive.
For `c1ccc(-c2ccccc2)cc1`, the outcome was inactive.
On to `Oc1ccc(Cl)cc1Cl`, for which the outcome was inactive.
On to `O=NN(c1ccccc1)c1ccccc1`, for which the outcome was inactive.
Regarding `O=C(O)C(F)(F)C(F)(F)C(F)(F)C(F)(F)C(F)(F)C(F)(F)C(F)(F)C(F)(F)F`, the half-maximal activity concentration (AC50) was 74.9 µM (active).
Turning to `C=CC(N)=O`, the call was inactive.
With `C1CC2OC2CC1C1CO1` (stereo not given), the result was inactive.
For the compound `ClC(Cl)=C(c1ccc(Cl)cc1)c1ccc(Cl)cc1`, the outcome was inactive.
On to `O=C(NC(=O)c1cc(F)c(F)cc1Cl)Nc1cc(F)ccc1N1CCC(C(=O)O)CC1`, for which the compound was classed as inactive.
In the case of `Oc1c(Cl)c(Cl)c(Cl)c(Cl)c1Cl`, the outcome was inactive.
Regarding `CN(C)c1nc(=O)n(C2CCCCC2)c(=O)n1C`, the compound was classed as inactive.
`Cc1ccccc1O`: the compound was classed as inactive.
For `CCSC(=O)N(CC)C1CCCCC1`, the compound was classed as inactive.
As to `CC(C)(c1ccccc1)c1ccc(O)cc1`, the compound was called inactive.
For `O=C(O)C(F)(F)C(F)(F)C(F)(F)C(F)(F)C(F)(F)C(F)(F)C(F)(F)C(F)(F)C(F)(F)F`, the call was inactive.
Turning to `ClC1=C(Cl)[C@]2(Cl)[C@@H]3[C@@H]4C[C@@H]([C@H]5O[C@@H]45)[C@@H]3[C@@]1(Cl)C2(Cl)Cl`, the AC50 was 0.0292 µM (active).
With `Nc1ccc(-c2ccc(N)cc2)cc1`, the compound was classed as inactive.
For the compound `Cc1cccc(C)c1N`, the compound was called inactive.
In the case of `N#Cc1ccc(N(CC(N)=O)CC(F)(F)F)cc1C(F)(F)F`, the result was inactive.
Still for that read-out and setting: for `CC1=C2C[C@H]3[C@@H](CC=C4C[C@@H](O)CC[C@@]43C)[C@@H]2CC[C@]12O[C@@H]1C[C@H](C)CN[C@H]1[C@H]2C` the value was “inactive”.

(Values after PubChem BioAssay (EPA / NIEHS).)
